Experimental data published in PubChem BioAssay.

Experiment: binders of probe aFST on microarray, primary screen, stem cell growth factor project, biochemical, small-molecule microarray, fluorescence 635/667 (AID 1086);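 also: score merges 667 nm fluorescence with signal-to-noise of each printed compound spot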
Settings: higher = more signal

Q: For C=CCOC(=O)[C@H]1[C@@H]2C(=O)O[C@@H](c3ccccc3)[C@@H](c3ccccc3)N2[C@@H](c2ccc(OCCOC(=O)[C@@H]3C[C@@H]4C(=O)N[C@@H](CCCC[N+](C)(C)C)C(=O)N4[C@@H]3c3ccc(O)cc3)cc2)[C@]12C(=O)Nc1ccc(I)cc12, which composite z-score is on record?
A: Its composite z-score is 0.365.

Q: Which composite z-score does the source give for CCOC(=O)C1=C[C@@H](C(C)(C)C)N(S(=O)(=O)c2ccc(C)cc2)[C@H]1c1ccc(C#N)cc1 here?
A: Its composite z-score is 0.313.

Q: For CCOC(=O)C[C@H]1[C@H](OC(=O)Cc2ccc3c(c2)OCO3)[C@@H](NC(=O)c2ccc3ccccc3n2)c2cc(OCCCO)ccc2N1C(=O)Cc1ccc(OC)cc1, which composite z-score is on record?
A: Its composite z-score is 0.447.

Q: Which composite z-score does the source give for COC(=O)[C@@]1(Cc2ccccc2)[C@H]2c3cc(C(=O)N(C)C)n(Cc4ccc(C(F)(F)F)nc4)c3C[C@H]2CN1C(=O)c1ccccc1 here?
A: The composite z-score was 1.74.

Experiment: binders of probe aHhip on microarray, primary screen, stem cell growth factor project, biochemical, small-molecule microarray, fluorescence 635/667 (AID 1087);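 also: score merges spot fluorescence at 667nm with spot signal to noise ratio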
Settings: higher = more signal

Q: With C=CCC(OC(C)=O)[C@@H]1[C@@H](N(Cc2cc3ccccc3o2)C(=O)Cc2ccc(OC)cc2)c2cc(OCCCO)ccc2N1C(=O)c1ccc2ccccc2n1 (stereo not given in full) as the compound, how does the composite z-score read?
A: The composite z-score was 0.12.

Q: Which composite z-score does the source give for C=C(COC)/C(=C/C[C@@H](OC(C)=O)c1ccccc1OCCO)c1cnc2ccccc2c1 here?
A: The composite z-score was -0.169.

Q: With Cc1ccc(S[C@]2(C(=O)NCC(F)(F)F)CC(=O)N(Cc3ccccc3C(F)(F)F)[C@@H]2c2ccc(CO)cc2)cc1 as the compound, how does the composite z-score read?
A: Its composite z-score is -0.191.

Q: For C=CCC(OC(C)=O)[C@@H]1[C@@H](N(Cc2cccc3ccccc23)C(=O)Cc2ccc(OC)cc2)c2cc(OCCCO)ccc2N1C(=O)c1ccc2ccccc2c1 (stereo not given in full), which composite z-score is on record?
A: The composite z-score was -0.337.

Q: Which composite z-score does the source give for COc1ccc([Si](C)(C)[C@@H]2[C@@H](CC(=O)N(CCO)Cc3ccccc3)O[C@]3(C(=O)N(Cc4ccc(N5C(=O)c6cccc7cccc5c67)cc4)c4ccccc43)[C@H]2C)cc1 here?
A: The composite z-score was -0.353.

Q: For COC(=O)[C@@]1(Cc2ccc(OC)cc2)[C@H]2c3cc(C(=O)N(C)C)[nH]c3C[C@H]2CN1C(=O)c1ccccc1, which composite z-score is on record?
A: Its composite z-score is -0.0905.

Q: Which composite z-score does the source give for CCOc1cc(C(O)C2C=CC3C(=O)N(c4ccccc4)C(=O)C3N2Nc2ccccc2F)ccc1O (stereo not given) here?
A: Its composite z-score is 0.02.

Q: For O=C1O[C@@H](c2ccccc2)[C@@H](c2ccccc2)N2[C@@H](c3ccc(OCCO)cc3)[C@]3(C(=O)Nc4ccc(C#CC5(O)CCCCCC5)cc43)[C@@H](C(=O)O)[C@H]12, which composite z-score is on record?
A: The composite z-score was 0.0176.

Q: Which composite z-score does the source give for COc1ccc(C(=O)Nc2ccc(CN3C(=O)[C@@]4(O[C@@H](CCn5cc(CCO)nn5)[C@H]([Si](C)(C)c5ccc(OC)cc5)[C@H]4C)c4ccccc43)cc2)cc1 here?
A: Its composite z-score is -0.137.

Q: With O=C1[C@H]2C=C(I)[C@H](C[C@@H]2OCCCCCCO)[C@@]12CO2 as the compound, how does the composite z-score read?
A: Its composite z-score is -0.183.

Q: For CCCC#C[Si](O[C@H](CC)c1cn(Cc2ccccc2)nn1)(C(C)C)C(C)C, which composite z-score is on record?
A: Its composite z-score is -0.166.

Q: With C=CCN1C(=O)[C@@]2(O[C@@H](CCn3cc([C@H](O)c4ccccc4)nn3)[C@H]([Si](C)(C)c3ccc(OC)cc3)[C@H]2C)c2cc(N3C(=O)c4cccc5cccc3c45)ccc21 as the compound, how does the composite z-score read?
A: The composite z-score was -0.271.

Q: For O=C1N(Cc2ccccc2)c2ccccc2C[C@@]12COC(c1ccc(OCCCO)cc1)=N2, which composite z-score is on record?
A: The composite z-score was -0.0237.

Q: For CC1CC/C=C\[C@H]2OC34C=CCN(c5ccc6ccccc6c5)C(=O)[C@H]3N(C(C)CO)C(=O)[C@@H]4C2C(=O)O1 (stereo not given in full), which composite z-score is on record?
A: The composite z-score was -0.0994.

Q: With COc1ccc(C(=O)Nc2cccc(CN3C(=O)[C@]4(O[C@H](CC(=O)N5Cc6ccccc6C[C@H]5CO)[C@@H]([Si](C)(C)c5ccc(OC)cc5)[C@@H]4C)c4ccccc43)c2)cc1 as the compound, how does the composite z-score read?
A: Its composite z-score is -0.211.

Q: With COC(=O)c1cccc([C@H]2OC(=CC(=O)OC(C)C)C[C@@H](c3cccc(C(=O)OC)c3)O2)c1 as the compound, how does the composite z-score read?
A: The composite z-score was -0.289.

Q: For COC(=O)[C@@]1(Cc2ccc(F)cc2)[C@H]2c3cc(C(=O)N4CCCC4)n(Cc4cc(F)cc5c4OCOC5)c3C[C@H]2CN1C(=O)c1ccccc1, which composite z-score is on record?
A: The composite z-score was 0.0759.

Q: With C=C(CCCC)/C(=C/C[C@@H](OC(C)=O)c1ccc(CO)o1)c1cnc2ccccc2c1 as the compound, how does the composite z-score read?
A: The composite z-score was -0.179.

Q: With CC(C)N1C(=O)C[C@@](C(=O)NCCN2CCOCC2)(c2ccc([N+](=O)[O-])cc2)[C@H]1c1ccc(CO)cc1 as the compound, how does the composite z-score read?
A: Its composite z-score is -0.0708.

Q: Which composite z-score does the source give for C=C(CCCC)/C(=C/C[C@H](OC(=O)c1ccncc1)c1ccccc1OCCO)c1cc(C(=O)OC)ccc1OC here?
A: The composite z-score was -0.0237.

Q: For O=C1C[C@@](C(=O)NCc2ccccc2)(c2ccc([N+](=O)[O-])cc2)[C@@H](c2ccc(CO)cc2)N1C1CCCCC1, which composite z-score is on record?
A: The composite z-score was -0.158.

Q: With CC(C)=C1C(=O)C(c2ccccc2)=C2CN3C(=O)N(CCc4ccccc4)C(=O)[C@]3(C)[C@H]21 as the compound, how does the composite z-score read?
A: The composite z-score was -0.0346.

Q: With COCCOC(=O)N1C(=O)[C@@]2(c3cc(C#CCC(C(=O)OC)C(=O)OC)ccc31)[C@H](C(=O)Nc1nc3ccccc3s1)[C@H]1C(=O)O[C@H](c3ccccc3)[C@H](c3ccccc3)N1[C@@H]2c1ccc(OCCO)cc1 as the compound, how does the composite z-score read?
A: The composite z-score was -0.0699.

Q: For COc1ccc(C(O)C2C=CC3C(=O)N(c4ccccc4)C(=O)C3N2Nc2ccc([N+](=O)[O-])cc2)c2ccccc12 (stereo not given), which composite z-score is on record?
A: The composite z-score was 0.251.

Q: For C[N+](C)(C)CCCC[C@@H]1NC(=O)[C@@H]2C[C@H](C(=O)NCc3ccc(F)cc3)[C@H](c3ccc(O)cc3)N2C1=O, which composite z-score is on record?
A: The composite z-score was -0.201.

Q: With CC(C)OC(=O)CC(=O)CC(O)c1cccc([N+](=O)[O-])c1 (stereo not given) as the compound, how does the composite z-score read?
A: The composite z-score was -0.305.

Q: With O=C(NCC(O)CO)[C@@]1(CCS(=O)(=O)c2ccccc2)N=C(c2ccc(OCCCO)cc2)O[C@H]1c1ccccc1 (stereo not given in full) as the compound, how does the composite z-score read?
A: Its composite z-score is 0.0302.

Q: Which composite z-score does the source give for Cc1ccc(C(C)CC(O)C2C=CC3C(=O)N(C)C(=O)C3N2Nc2ccccc2)o1 (stereo not given) here?
A: Its composite z-score is -0.0994.

Q: With CCOC(=O)C[C@H]1[C@H](OC(=O)c2ccccc2-c2ccccc2)[C@@H](NC(=O)c2ccc3ccccc3c2)c2cc(OCCCO)ccc2N1C(=O)Cc1ccc(OC)cc1 as the compound, how does the composite z-score read?
A: The composite z-score was -0.0645.

Q: For Cc1ccc(S[C@]2(C(=O)NC(C)C)CC(=O)N(C3CCCCC3)[C@@H]2c2ccc(CO)cc2I)cc1, which composite z-score is on record?
A: Its composite z-score is -0.399.

Q: With N#Cc1ccc(NN2C(C(O)C3CC=CCC3)C=CC3C(=O)N(c4ccccc4)C(=O)C32)cc1 (stereo not given) as the compound, how does the composite z-score read?
A: The composite z-score was -0.0427.

Q: Which composite z-score does the source give for Cc1ccc(F)cc1S(=O)(=O)N[C@H]1CCN(Cc2ccc(OC(C)C)cc2)C1 here?
A: Its composite z-score is -0.132.

Q: For C=CCOC(=O)[C@H]1[C@@H]2C(=O)O[C@@H](c3ccccc3)[C@@H](c3ccccc3)N2[C@@H](c2ccc(OCCOC(=O)[C@@H]3C[C@@H]4C(=O)N[C@@H](CCCC[N+](C)(C)C)C(=O)N4[C@@H]3c3ccc(O)cc3)cc2)[C@]12C(=O)Nc1ccc(I)cc12, which composite z-score is on record?
A: Its composite z-score is -0.0088.

Q: Which composite z-score does the source give for CCOC(=O)C1=C[C@@H](C(C)(C)C)N(S(=O)(=O)c2ccc(C)cc2)[C@H]1c1ccc(C#N)cc1 here?
A: Its composite z-score is 0.144.

Q: For CCOC(=O)C[C@H]1[C@H](OC(=O)Cc2ccc3c(c2)OCO3)[C@@H](NC(=O)c2ccc3ccccc3n2)c2cc(OCCCO)ccc2N1C(=O)Cc1ccc(OC)cc1, which composite z-score is on record?
A: Its composite z-score is -0.0994.

Q: Which composite z-score does the source give for COC(=O)[C@@]1(Cc2ccccc2)[C@H]2c3cc(C(=O)N(C)C)n(Cc4ccc(C(F)(F)F)nc4)c3C[C@H]2CN1C(=O)c1ccccc1 here?
A: Its composite z-score is -0.126.
